Results reported in the supplement of paper PMC9177965.
Several values for one entry are separate records, joined by “and”; a condition that tells them apart may be missing. Equal entries are not always repeated.

What was measured:
[1] = test system: HT29 RNF43 G659fs (RNF43 659mut, CRISPR-edited); assay: cell viability activity relative to DMSO (negative = inhibition); higher = more viable cells (less growth inhibition); details: 5 µM; 96 h
Procedure: (§1)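 Broad Repurposing Library primary screen at a single dose of 5 uM. HT29 sg-Ctrl and HT29 RNF43 G659fs CRISPR-edited isogenic cells were seeded at 2500 cells/well in 384-well plates in duplicate and treated for 96 h. Viability was read by CellTiter-Glo and reported as % activity relative to DMSO, with MG132 as the positive control (negative = growth inhibition).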

[2] = test system: HT29 sg-Ctrl (RNF43 wildtype); assay: as above; details: 5 µM; 96 h
Procedure: as §1

SMILES | cell viability activity [1] | cell viability activity [2]
Cc1cc(-c2cc(O)ccc2Cl)cc2nnc(Nc3ccc(OCCN4CCCC4)cc3)nc12 | -41.1% | -76.9%
Cn1cc(-c2[nH]c3cc(NC(=O)[C@H](N)C4CCCCC4)cc4c3c2C=NNC4=O)cn1 | -54.9% | -79.1%
COc1c(OCCCN2CCOCC2)ccc2c3n(c(=NC(=O)c4cnc(N)nc4)nc12)CCN3 | -59.6% | -46.8%
CN1CCN(c2ccc3nc(-c4c(N)c5c(F)cccc5[nH]c4=O)[nH]c3c2)CC1 | -60.6% | -77.6%
CCOc1cc(C(=O)N2CCC(N3CCN(C)CC3)CC2)ccc1Nc1ncc2c(n1)N(C1CCCC1)c1ccccc1C(=O)N2C | -64.4% | -65.5%
O=C(Cc1ccc(-c2ccc(OCCN3CCOCC3)cc2)cn1)NCc1ccccc1 | -59.4% | -52%
CN1CCN(Cc2ccc(Nc3ncc(Cl)c(Nc4ccccc4S(=O)(=O)N(C)C)n3)cc2)CC1 | -94.8% | -96.1%
Clc1ccc(C2(c3ccc(-c4cn[nH]c4)cc3)CCNCC2)cc1 | -71.5% | -86.8%
COc1cccc(OCCCN)c1-c1cc(Nc2cnc(C#N)cn2)n[nH]1 | -78.2% | -86.9%
CN[C@@H](C)C(=O)N[C@H](C(=O)N1CCC[C@H]1C(=O)N[C@H]1c2ccccc2C[C@H]1OCC#CC#CCO[C@@H]1Cc2ccccc2[C@@H]1NC(=O)[C@@H]1CCCN1C(=O)[C@@H](NC(=O)[C@H](C)NC)C1CCCCC1)C1CCCCC1 | -58.1% | -77.2%
COC(=O)C1=C(C)NC(C)=C(C(=O)OC2CCCN(Cc3ccccc3)C2)C1c1cccc([N+](=O)[O-])c1 (configuration not stated) | -85.8% | -85.6%
Cc1cc(Nc2nc(N[C@@H](C)c3ccc(F)cc3)c(C#N)cc2F)n[nH]1 | -66.7% | -56.7%
C[C@H]1O[C@@H](O[C@H]2[C@@H](O)C[C@H](O[C@H]3[C@@H](O)C[C@H](O[C@H]4CC[C@@]5(C)[C@H](CC[C@@H]6[C@@H]5C[C@@H](O)[C@]5(C)[C@@H](C7=CC(=O)OC7)CC[C@]65O)C4)O[C@@H]3C)O[C@@H]2C)C[C@H](O)[C@@H]1O | -89.3% | -90.8%
CC(C)(C)c1cnc(CSc2cnc(NC(=O)C3CCNCC3)s2)o1 | -81.8% | -81.8%
CC(C)c1cc(C(C)C)c(-c2csc(N(CCN(C)C)Cc3cccnc3)n2)c(C(C)C)c1 | -24% | -63.4%
CN1CCC[C@@H]1Cc1c[nH]c2ccc(CCS(=O)(=O)c3ccccc3)cc12 | -25.1% | -27.2%
CCCCCCCC[N+](C)(C)Cc1ccccc1 | -22.5% | -16.8%
CC(C)CC(=O)Nc1n[nH]c2c1CN(C(=O)C1CCN(C)CC1)C2(C)C | -60.4% | -61.4%
Cc1cc(OCc2nc(-c3ccccc3Cl)cs2)ccc1OCC(=O)O | -41.6% | -31.1%
CC(=O)c1c(C)c2cnc(Nc3ccc(N4CCNCC4)cn3)nc2n(C2CCCC2)c1=O | -37.2% | -48.4%
CN[C@H]1CN(c2ccc3c(=O)c(C(=O)O)cn(-c4nccs4)c3n2)C[C@@H]1OC | -60.3% | -30.9%

SMILES | cell viability activity [1] | cell viability activity [2]
CNC(=O)CN1CCC(Oc2cc3c(Nc4cccc(Cl)c4F)ncnc3cc2OC)CC1 | -41.9% | -24.1%
COC(=O)Nc1nc2cc(C(=O)c3cccs3)ccc2[nH]1 | -64.5% | -78.3%
Cc1nc(-c2cn3c(n2)-c2ccc(-c4cnn(C(C)(C)C(N)=O)c4)cc2OCC3)n(C(C)C)n1 | -53.2% | -48.5%
C/C(=N\NC(=S)N1CCC1)c1ccccn1 | -82.2% | -88.9%
COc1cc2ncn(-c3cc(OCc4ccccc4C(F)(F)F)c(C(N)=O)s3)c2cc1OC | -72.5% | -65.4%
C/C=C1\NC(=O)[C@H]2CSSCC/C=C/[C@H](CC(=O)N[C@H](C(C)C)C(=O)N2)OC(=O)[C@H](C(C)C)NC1=O | -94.9% | -77.3%
NC(=O)c1cnc(N[C@@H]2CCCC[C@@H]2N)nc1Nc1cccc(-n2nccn2)c1 | -35.6% and -40.3% | -34.2% and -41.6%
CC(=O)O[C@H]1C(=O)[C@@]2(C)[C@H]([C@H](OC(=O)c3ccccc3)[C@]3(O)C[C@H](OC(=O)[C@H](O)[C@@H](NC(=O)c4ccccc4)c4ccccc4)C(C)=C1C3(C)C)[C@]1(OC(C)=O)CO[C@@H]1C[C@@H]2O | -58.4% and -50% | -54.2% and -52.9%
NC1(c2ccc(-c3nc4ccn5c(=O)[nH]nc5c4cc3-c3ccccc3)cc2)CCC1 | -42.7% | -39.4%
CC(C)(C)c1nc(-c2cccc(NS(=O)(=O)c3c(F)cccc3F)c2F)c(-c2ccnc(N)n2)s1 | -69.4% | -68.4%
CNCc1ccc(-c2cc(-c3nc(-c4ccc(S(=O)(=O)C(C)C)cc4)cnc3N)on2)cc1 | -78.3% | -74.5%
CNCCC=C1c2ccccc2CCc2ccccc21 | -70.1% | -77.1%
COc1c/c(=C2\C=c3ccccc3=N2)[nH]/c1=C\c1[nH]c(C)cc1C | -93.8% | -88.7%
C[C@H]1O[C@@H](O[C@H]2CC[C@@]3(C)[C@H](CC[C@@H]4[C@@H]3C[C@@H](O)[C@]3(C)[C@@H](C5=CC(=O)OC5)CC[C@]43O)C2)C[C@H](O)[C@@H]1O[C@H]1C[C@H](O)[C@H](O[C@H]2C[C@H](O)[C@H](O[C@@H]3O[C@H](CO)[C@@H](O)[C@H](O)[C@H]3O)[C@@H](C)O2)[C@@H](C)O1 | -90.5% | -91.5%
CN(C)c1ccc(C(=C2C=CC(=[N+](C)C)C=C2)c2ccc(N(C)C)cc2)cc1 | -96.3% | -89.3%
c1cc(-c2cnn3cc(-c4ccc(N5CCNCC5)cc4)cnc23)c2cccnc2c1 | -97.7% | -96.2%
COc1c(C)c2c(c(O)c1C/C=C(\C)CCC(=O)O)C(=O)OC2 | -22.3% | -27.7%
CC(C)(C)c1ccc(-c2nc3ccccc3[nH]2)cc1 | -58.2% | -67.1%
CCC(=O)N1CCN(c2ccc(-n3c(=O)ccc4cnc5ccc(-c6cnc7ccccc7c6)cc5c43)cc2C(F)(F)F)CC1 | -56.6% | -34.6%
CO[C@H]1C(=O)[C@]2(C)[C@@H](OC)C[C@H]3OC[C@@]3(OC(C)=O)[C@H]2[C@H](OC(=O)c2ccccc2)[C@]2(O)C[C@H](OC(=O)[C@H](O)[C@@H](NC(=O)OC(C)(C)C)c3ccccc3)C(C)=C1C2(C)C | -45% | -50.5%
